Our source for the growth inhibition values is PubChem BioAssay (NCI).

Compounds without any hit were thinned out: in the full panel of roughly 79,000, 15% have a hit. A number with no mark means an inactive call. Activity calls are given as the source filed them. No stated cut-off is given here; in the data, active means growth inhibition above about 70%; inactive means the rest.

A short description of test [1]: NCI Yeast Anticancer Drug Screen. Data for the rad50 strain (AID 155).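 Further: 0% = growth of vehicle-only cultures of the same strain.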 The conditions noted are these: S. cerevisiae rad50 strain growth inhibition; at 50.0 µM; stronger effect = higher value. In short, it runs like this: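 Compounds were tested on a yeast strain with an engineered DNA damage repair alteration; the reported value is growth inhibition normalised to vehicle treatment.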

Test [2] in a line: NCI Yeast Anticancer Drug Screen. Data for the mec2-1 strain (AID 157). Conditions: S. cerevisiae mec2-1 strain, at 50.0 µM, stronger effect = higher value. In short, it runs like this:
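Using mec2-1 yeast: add compound, measure growth, express inhibition versus vehicle-treated cultures.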

Test [3] can be described thus: NCI Yeast Anticancer Drug Screen. Data for the sgs1 mgt1 strain (AID 161).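 Further: 0% = growth of cultures given vehicle only.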 The conditions noted are these: S. cerevisiae sgs1 mgt1 strain, at 50.0 µM, stronger effect = higher value. A digest of the protocol: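 Compounds are added to genetically altered yeast, and growth is compared with cultures given vehicle alone to give percent inhibition.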
A short description of test [4]: NCI Yeast Anticancer Drug Screen. Data for the cln2 rad14 strain (AID 165).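 Further: 0% = growth equal to vehicle treated cultures.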 The conditions noted are these: S. cerevisiae cln2 rad14 strain, at 50.0 µM, stronger effect = higher value. In short, it runs like this: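 Yeast strain cln2 rad14, bearing defects in cell cycle control and DNA repair, serves as the test system; values reflect growth inhibition compared with vehicle.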

Test [5] in a line: NCI Yeast Anticancer Drug Screen. Data for the bub3 strain (AID 167). Conditions: S. cerevisiae bub3 mutant strain, at 50.0 µM, stronger effect = higher value. A digest of the protocol: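 Growth of a checkpoint-deficient yeast mutant is measured after compound exposure. Values represent inhibition relative to vehicle.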
Test [6] can be described thus: NCI Yeast Anticancer Drug Screen. Data for the mlh1 rad18 strain (AID 175). Conditions: S. cerevisiae mlh1 rad18 strain growth inhibition; at 50.0 µM; stronger effect = higher value. In short, it runs like this:
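Steps: expose repair-defective yeast to compound; measure growth; express inhibition against vehicle-treated controls.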

For `O=C1CC2C1C1C=CC2n2c(=O)n(-c3ccccc3)c(=O)n21` (centres undefined), the growth inhibition in test [1] was -11.6%; in test [2], 9.05%; in test [3], 13.5%; in test [4], 6%; in test [5], 2.2%; in test [6], 15.4%.
With `O=C(O)COc1ccc2ccccc2c1`, the growth inhibition in test [1] is -15.4%; in test [2] it was 3.55%; in test [3] it was -22.9%; in test [4], -14.8%; in test [5], 4.15%; in test [6], 2.1%.
`Cc1cccc(C)c1NC(=O)Nc1cccc(C#N)c1`: the growth inhibition in test [1] is -0.3%; in test [2] it was -10.8%; in test [3], 7.35%; in test [4], 15.3%; in test [5], -0.55%; in test [6], 17.4%.
`c1ccc(-c2nnc(-c3ccc4ccccc4c3)o2)cc1`: the growth inhibition in test [1] is -0.1%; in test [2], -6.5%; in test [3], 1.1%; in test [4], -40%; in test [5] it was 13.4%; in test [6], -2%.
Take `COc1nc2nccc-2c2occn12`: the growth inhibition in test [1] is -29.4%; in test [2], -11.2%; in test [3], -16.8%; in test [4], -27.5%; in test [5], -9.6%; in test [6], -29.1%.
On to `COC1CCC(O)C(C=Nc2ccccc2)C1` (centres undefined), for which the growth inhibition in test [1] is 4.8%; in test [2] it was -1.85%; in test [3] it was -11.8%; in test [4], 4.35%; in test [5] it was 8.5%; in test [6] it was -18.8%.
With `CCCCC[N+](CCCCC)(CCCCC)CCCCC`, the growth inhibition in test [1] is -10.8%; in test [2] it was -16.4%; in test [3] it was -27.4%; in test [4], 8.4%; in test [5], 14%; in test [6], -13.5%.
As for `Cc1cc(C)c2ccc(=O)[nH]c2n1`, the growth inhibition was -2.8% in test [1]; -9% in test [2]; 2.6% in test [3]; -3.05% in test [4]; 8.75% in test [5]; 8.2% in test [6].
Consider `COc1nc(NC2OC(COC(C)=O)C(OC(C)=O)C(OC(C)=O)C2OC(C)=O)c(-c2csc(N)n2)c(=O)n1C` (centres undefined), for which the growth inhibition is -6.6% in test [1]; -26.2% in test [2]; -18.8% in test [3]; 4.35% in test [4]; -11.3% in test [5]; -4.55% in test [6].
On to `CC(=O)CC(=O)Nc1ccccc1C(C)C`, for which the growth inhibition in test [1] is 12.9%; in test [2], 8.1%; in test [3] it was 16.1%; in test [4] it was 7.4%; in test [5], -7.85%; in test [6], -1.7%.
As for `O=C(C1=Cc2ccccc2OC1)N1CCN(c2ccccc2Cl)CC1`, the growth inhibition in test [1] was 12.3%; in test [2], 20.2%; in test [3] it was 34.6%; in test [4] it was 24.4%; in test [5], 38%; in test [6], 40.1%.
Regarding `Cc1cccc(C)c1NC(=O)Nc1cccc(C(F)(F)F)c1`, the growth inhibition in test [1] is -16.4%; in test [2], -29.4%; in test [3] it was -14.7%; in test [4], -22.4%; in test [5] it was -8.25%; in test [6] it was -17.8%.
Take `O=C1/C(=C/c2ccco2)SC(=S)N1C1c2ccccc2Oc2ccccc21`: the growth inhibition is 25% in test [1]; 6.65% in test [2]; 67.2% in test [3]; 45.6% in test [4]; -0.4% in test [5]; 24.8% in test [6].
Take `O=C(N/N=C/c1ccc(Cl)cc1)C(c1ccccc1)N1CCCCC1` (centres undefined): the growth inhibition was 4.7% in test [1]; -2.65% in test [2]; -0.2% in test [3]; 4.6% in test [4]; 8.55% in test [5]; 13.7% in test [6].
Regarding `CCC1=CC(=O)C(CC)=CC1=O`, the growth inhibition in test [1] is 3.05%; in test [2], 25.2%; in test [3], -2.15%; in test [4] it was -23.7%; in test [5], 1.95%; in test [6], 15.6%.
Turning to `O=C(CSSCC(=O)Nc1ccc(Br)cc1)Nc1ccc(Br)cc1`, the growth inhibition is 28.8% in test [1]; 2.45% in test [2]; -11.5% in test [3]; 18.6% in test [4]; -6.4% in test [5]; 26.4% in test [6].
`COc1c2cc(C(C)(C)C)cc1CSCc1cc(C(C)(C)C)cc(c1OC)CCCCC2`: the growth inhibition was -1.25% in test [1]; -3.4% in test [2]; 16.2% in test [3]; -14.1% in test [4]; -14.6% in test [5]; -1.6% in test [6].
In the case of `O=C1C=C(c2ccccc2)C(=O)C(c2ccccc2)=C1c1ccccc1`, the growth inhibition was 73.2% (active) in test [1]; 88.2% (active) in test [2]; 88.8% (active) in test [3]; 80% (active) in test [4]; 78.2% (active) in test [5]; 89.6% (active) in test [6].
`Cc1ccc2nc(Nc3nc(C)cc(C)n3)[nH]c2c1`: the growth inhibition in test [1] is -36.9%; in test [2] it was -31.6%; in test [3] it was -21.9%; in test [4], -0.3%; in test [5] it was -17.8%; in test [6] it was -11.9%.
